For eight molecules, composite z-score and z-score results are on record in PubChem BioAssay.

The test system of experiment [1] is Plasmodium falciparum Sir2 (PF13_0152, Sir2A). As to the kind of experiment: Plasmodium falciparum Sir2A binding compounds – biochemical, small-molecule microarray, 635 nm fluorescence, primary screen (AID 1098).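 Also: score merges spot fluorescence intensity with its signal-to-noise ratio.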 The conditions noted are these: fluorescence 635 nm, higher = more signal.
The nature of experiment [2]: probe aDKK1 binding to arrayed compounds – biochemical, biotinylated probe, 635/667 nm fluorescence, primary screen (AID 1099).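 Also: score merges 667nm spot fluorescence with signal to noise across triplicate slides.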 The conditions noted are these: small-molecule microarray, higher = more signal.
The nature of experiment [3]: probe aCHRDL2 binding to arrayed compounds – biochemical, biotinylated probe, 635/667 nm fluorescence, primary screen (AID 1100). The conditions noted are these: small-molecule microarray, higher = more signal.
A short description of experiment [4]: change in splice reporter luminescence, either direction, cell-based, HEK293, spliceosome inhibition project, primary screen (AID 1101).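 Also: HEK293 cells carrying a splicing-competent luciferase reporter gene; test concentration not given here.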 The conditions noted are these: HEK293 splicing luciferase reporter, 24 h, higher = more signal, called active from +8 up or from −8 down. On the technique in general: In a reporter assay the amount or activity of a reporter protein is the signal.

The target in experiment [5] is Fibroblast growth factor 10 (Homo sapiens) (UniProt O15520). Nature of the experiment: compounds binding fibroblast growth factor 10 – biochemical, small-molecule microarray, 635 nm fluorescence, primary screen (AID 1102). Particulars: FGF10 binding, fluorescence 635 nm, higher = more signal.
Chain of Fibroblast growth factor 10 (Homo sapiens) (O15520 whole entry, looked up): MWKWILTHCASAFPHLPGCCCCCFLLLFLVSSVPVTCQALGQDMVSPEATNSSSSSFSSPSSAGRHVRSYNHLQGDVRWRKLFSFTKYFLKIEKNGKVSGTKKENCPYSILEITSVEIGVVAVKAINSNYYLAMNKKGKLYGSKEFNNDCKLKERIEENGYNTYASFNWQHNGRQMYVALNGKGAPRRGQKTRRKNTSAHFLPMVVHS
Experiment [6] deals with glycogen synthase kinase-3 (GSK3A per assay name; protocol says GSK3B). Nature of the experiment: compounds binding glycogen synthase kinase-3 – biochemical, small-molecule microarray, 635 nm fluorescence, GSK3A, primary screen (AID 1103). Also: the record names both GSK3A and GSK3B. Particulars: fluorescence 635 nm, higher = more signal.
In experiment [7] the target is Epidermal growth factor receptor (Homo sapiens) (UniProt P00533). Nature of the experiment: compounds binding epidermal growth factor receptor – biochemical, small-molecule microarray, 635 nm fluorescence, primary screen (AID 1104).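 Also: score merges 667 nm emission intensity with spot signal to noise over triplicate slides.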 The conditions noted are these: EGFR binding, higher = more signal.
Chain of Epidermal growth factor receptor (Homo sapiens) (P00533 whole entry, looked up): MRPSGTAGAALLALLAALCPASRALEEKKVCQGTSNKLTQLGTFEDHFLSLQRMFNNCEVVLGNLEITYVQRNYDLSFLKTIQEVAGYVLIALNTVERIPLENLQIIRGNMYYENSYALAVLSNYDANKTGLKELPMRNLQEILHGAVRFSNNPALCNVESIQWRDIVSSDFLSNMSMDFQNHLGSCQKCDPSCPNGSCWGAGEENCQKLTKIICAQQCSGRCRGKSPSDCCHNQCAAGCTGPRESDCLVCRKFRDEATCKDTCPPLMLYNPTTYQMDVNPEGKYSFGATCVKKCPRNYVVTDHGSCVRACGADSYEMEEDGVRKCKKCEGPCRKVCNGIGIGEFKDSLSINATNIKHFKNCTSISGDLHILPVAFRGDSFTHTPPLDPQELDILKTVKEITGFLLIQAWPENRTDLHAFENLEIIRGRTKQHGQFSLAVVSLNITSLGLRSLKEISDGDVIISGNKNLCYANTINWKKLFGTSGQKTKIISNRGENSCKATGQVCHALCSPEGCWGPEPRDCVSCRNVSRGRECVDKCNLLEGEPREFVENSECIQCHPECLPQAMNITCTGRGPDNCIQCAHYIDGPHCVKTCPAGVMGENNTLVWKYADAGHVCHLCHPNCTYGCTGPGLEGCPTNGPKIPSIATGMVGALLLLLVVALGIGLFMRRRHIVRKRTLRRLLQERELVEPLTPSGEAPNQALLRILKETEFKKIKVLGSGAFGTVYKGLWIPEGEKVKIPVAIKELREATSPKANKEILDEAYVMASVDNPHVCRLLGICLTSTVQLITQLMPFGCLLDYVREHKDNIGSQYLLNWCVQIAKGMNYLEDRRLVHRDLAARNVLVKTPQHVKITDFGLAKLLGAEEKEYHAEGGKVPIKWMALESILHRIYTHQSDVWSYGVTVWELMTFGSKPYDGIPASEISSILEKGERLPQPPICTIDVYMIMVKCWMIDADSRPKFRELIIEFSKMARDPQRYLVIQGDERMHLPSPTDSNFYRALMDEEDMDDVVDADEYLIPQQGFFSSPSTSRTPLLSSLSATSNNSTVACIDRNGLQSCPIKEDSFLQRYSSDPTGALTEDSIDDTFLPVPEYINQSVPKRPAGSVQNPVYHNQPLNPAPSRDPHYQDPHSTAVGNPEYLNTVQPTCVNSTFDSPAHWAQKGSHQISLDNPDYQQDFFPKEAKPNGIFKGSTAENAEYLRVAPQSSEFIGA
The target of experiment [8] is Follistatin-related protein 3 (Homo sapiens) (UniProt O95633). As to the kind of experiment: compounds binding follistatin-related protein 3 – biochemical, small-molecule microarray, 635 nm fluorescence, primary screen (AID 1105).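 Also: score merges emission near 667 nm and signal to noise per printed spot across three slides.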 The conditions noted are these: FSTL3 binding, higher = more signal.
Chain of Follistatin-related protein 3 (Homo sapiens) (O95633 whole entry, looked up): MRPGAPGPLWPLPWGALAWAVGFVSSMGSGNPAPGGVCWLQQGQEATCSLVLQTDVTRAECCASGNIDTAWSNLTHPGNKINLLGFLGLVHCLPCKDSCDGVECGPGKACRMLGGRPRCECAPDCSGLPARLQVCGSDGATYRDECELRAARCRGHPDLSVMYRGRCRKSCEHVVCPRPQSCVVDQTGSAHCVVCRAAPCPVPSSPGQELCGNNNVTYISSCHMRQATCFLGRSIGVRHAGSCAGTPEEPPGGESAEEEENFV
The target of experiment [9] is Dickkopf-related protein 1 (Homo sapiens) (UniProt O94907). As to the kind of experiment: small molecules binding DKK1 protein – biochemical, small-molecule microarray, 635 nm fluorescence scan, primary screen (AID 1106).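 Also: score merges emission near 667 nm with signal to noise over three replicate slides.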 Particulars: higher = more signal.
Chain of Dickkopf-related protein 1 (Homo sapiens) (O94907 whole entry, looked up): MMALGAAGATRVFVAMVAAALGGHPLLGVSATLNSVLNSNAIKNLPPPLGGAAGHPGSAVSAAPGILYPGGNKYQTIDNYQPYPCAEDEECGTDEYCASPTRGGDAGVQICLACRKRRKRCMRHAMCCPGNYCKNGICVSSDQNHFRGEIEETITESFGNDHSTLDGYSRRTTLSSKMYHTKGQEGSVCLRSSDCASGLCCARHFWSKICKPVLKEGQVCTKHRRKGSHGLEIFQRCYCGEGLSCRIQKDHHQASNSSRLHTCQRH
In experiment [10] the test system is Inhibin beta A chain (activin A). Nature of the experiment: small molecules binding activin A – biochemical, small-molecule microarray, 635 nm fluorescence scan, primary screen (AID 1107).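 Also: mouse activin A protein probed at 4.33 µg/mL on printed slides; score merges bound-protein fluorescence near 667 nm with spot signal-to-noise.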 Particulars: INHBA, higher = more signal.
Experiment [11] relates to Human papillomavirus type 1a protein E7 (residues 44-93). Nature of the experiment: small molecules binding HPV E7 44-93 – biochemical, small-molecule microarray, residues 44-93, 635 nm fluorescence, primary screen (AID 1108).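 Also: E7 fragment applied at 1 µg/mL in TBST for 1 h at 4 C; score combines spot fluorescence with its signal to noise ratio.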 The conditions noted are these: fluorescence 635 nm, higher = more signal.
Experiment [12] in a line: hepatitis C replication reporter changes, two-sided – Huh7 cells, luciferase reporter, HCV replication inhibitor project, primary screen (AID 1109).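 Also: huh7 hepatoma cells harbouring a luciferase neomycin HCV replicon reporter; luciferase luminescence as measure of HCV replicon replication; test concentration not given here.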 The conditions noted are these: Huh7 HCV replicon luciferase reporter, 48 h; higher = more signal.
In experiment [13] the target is Left-right determination factor 2 (Homo sapiens) (UniProt O00292). Nature of the experiment: small molecules binding LEFTY2 protein – biochemical, small-molecule microarray, 635 nm fluorescence scan, primary screen (AID 1110). The conditions noted are these: higher = more signal.
Chain of Left-right determination factor 2 (Homo sapiens) (O00292 whole entry, looked up): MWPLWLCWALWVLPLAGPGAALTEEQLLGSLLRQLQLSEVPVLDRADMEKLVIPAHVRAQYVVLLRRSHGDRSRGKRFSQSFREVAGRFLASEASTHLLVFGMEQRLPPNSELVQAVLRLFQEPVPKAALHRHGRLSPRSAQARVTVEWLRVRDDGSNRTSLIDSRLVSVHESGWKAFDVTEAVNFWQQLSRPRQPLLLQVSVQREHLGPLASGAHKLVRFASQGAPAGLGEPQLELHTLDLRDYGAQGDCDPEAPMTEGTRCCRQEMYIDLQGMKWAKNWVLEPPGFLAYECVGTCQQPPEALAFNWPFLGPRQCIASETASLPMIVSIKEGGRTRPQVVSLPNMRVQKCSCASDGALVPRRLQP
Experiment [14] concerns the target Calmodulin-1 (Homo sapiens) (UniProt P0DP23). As to the kind of experiment: small molecules binding calmodulin-1 with EGTA – biochemical, small-molecule microarray, Cy5-labelled CALM1, profiling panel (AID 1111).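 Also: labelled calmodulin applied in Tris saline Tween buffer holding calcium plus EGTA and DTT.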 The conditions noted are these: Cy5-CALM1 binding fluorescence, higher = more signal.
The target is the same in experiment [15]. As to the kind of experiment: small molecules binding Ca-loaded calmodulin-1 – biochemical, small-molecule microarray, Cy5-labelled CALM1, plus calcium, artefact control for SMM control-protein annotation, profiling panel (AID 1112).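 Also: score merges spot fluorescence with signal to noise from triplicate slides.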 Particulars: Cy5-CALM1 binding fluorescence, higher = more signal.
Experiment [16] is described as follows: probe aWnt5a binding to arrayed compounds – biochemical, biotinylated probe, 635/667 nm fluorescence, primary screen (AID 1113).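 Also: score merges 667 nm fluorescence intensity with signal-to-noise per printed feature.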 The conditions noted are these: small-molecule microarray, higher = more signal.
Experiment [17] is described as follows: probe aShh binding to arrayed compounds – biochemical, biotinylated probe, 635/667 nm fluorescence, primary screen (AID 1114).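 Also: probe is biotin-labelled aShh protein from a stem cell growth factor screen; measures binding of labelled protein to compounds printed on the slide; score merges feature fluorescence at 667 nm with signal-to-noise.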 The conditions noted are these: small-molecule microarray, higher = more signal.
Experiment [18] is described as follows: probe aNog binding to arrayed compounds – biochemical, biotinylated probe, 635/667 nm fluorescence, primary screen (AID 1115).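 Also: probe is biotinylated aNog protein used at 0.15 µg/mL for 1 h at 4 C; z-score combines 667 nm fluorescence of each spot with its signal to noise.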 The conditions noted are these: small-molecule microarray, higher = more signal.
Experiment [19] has as its target Torsin-1A-interacting protein 1 (Homo sapiens) (UniProt Q5JTV8). As to the kind of experiment: compound microarray binding of lysate hLAP1 – cell lysate, small-molecule microarray, COS7 lysate, 635/667 nm fluorescence, primary screen (AID 1116). The conditions noted are these: 635 nm fluorescence, higher = more signal.
The target of experiment [20] is Alpha-bungarotoxin (Bungarus multicinctus) (UniProt P60615). Nature of the experiment: compounds binding labelled alpha-BTX control protein – biochemical, small-molecule microarray, Alexa647 label, 635/667 nm fluorescence, artefact control for SMM control protein annotation, profiling panel (AID 1117). The conditions noted are these: alpha-BTX-A647 binding fluorescence, higher = more signal.
Chain of Alpha-bungarotoxin (Bungarus multicinctus) (P60615 whole entry, looked up): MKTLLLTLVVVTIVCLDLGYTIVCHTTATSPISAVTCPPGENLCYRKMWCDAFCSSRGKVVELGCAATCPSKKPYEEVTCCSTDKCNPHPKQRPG

Active and inactive are the calls of the source.

Chain of Torsin-1A-interacting protein 1 (Homo sapiens) (Q5JTV8 whole entry, looked up): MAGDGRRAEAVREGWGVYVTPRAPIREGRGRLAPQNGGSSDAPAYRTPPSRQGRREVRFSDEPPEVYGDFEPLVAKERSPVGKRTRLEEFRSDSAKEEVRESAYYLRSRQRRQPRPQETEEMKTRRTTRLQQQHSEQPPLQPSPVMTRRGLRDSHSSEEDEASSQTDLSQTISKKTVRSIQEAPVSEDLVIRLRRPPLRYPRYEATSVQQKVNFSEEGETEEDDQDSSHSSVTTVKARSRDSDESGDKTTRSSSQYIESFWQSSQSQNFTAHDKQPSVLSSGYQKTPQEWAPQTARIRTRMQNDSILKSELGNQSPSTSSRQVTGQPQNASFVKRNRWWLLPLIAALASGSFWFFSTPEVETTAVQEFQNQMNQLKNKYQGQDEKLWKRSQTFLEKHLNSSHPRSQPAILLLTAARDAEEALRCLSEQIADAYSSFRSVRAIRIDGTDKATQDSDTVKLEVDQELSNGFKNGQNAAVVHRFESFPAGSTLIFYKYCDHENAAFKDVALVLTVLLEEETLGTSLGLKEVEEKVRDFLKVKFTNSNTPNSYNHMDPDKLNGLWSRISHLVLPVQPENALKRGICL

In the case of `COCCOC(=O)N1C(=O)[C@@]2(c3cc(C#Cc4ccc(OC)cc4)ccc31)[C@H](c1ccc(O)cc1)N1[C@H](c3ccccc3)[C@H](c3ccccc3)OC(=O)[C@H]1[C@@H]2C(=O)NC[C@H](O)c1ccccc1`, the composite z-score is 1.47 in experiment [1]; -0.0755 in experiment [2]; -0.378 in experiment [3]; 1.42 in experiment [5]; 1.31 in [6]; 0.769 in [7]. Besides, the composite z-score in experiment [8] came to 1.4; in experiment [9], 0.811; in experiment [10], 0.113; in [11] it was 1.44; in experiment [13] it was 0.598; in experiment [14], 1.18. The composite z-score in [15] is -0.209; in experiment [16], 0.0809; in [17], 0.692; in [18], -0.467; in [19] it was 0.681; in experiment [20], 1.54. Also, the z-score in experiment [4] was -1.68 (inactive); in [12], -2.2.
In the case of `COCCOC(=O)N1C(=O)[C@@]2(c3cc(C#CC4=CCCCC4)ccc31)[C@H](C(=O)Nc1nc3ccccc3s1)[C@H]1C(=O)O[C@H](c3ccccc3)[C@H](c3ccccc3)N1[C@@H]2c1ccc(OCCO)cc1`, the composite z-score was 0.687 in [1]; -0.0057 in [2]; 0.235 in experiment [3]; 0.945 in experiment [5]; 1.21 in [6]; 0.36 in [7]. Moreover, the composite z-score in [8] is 0.908; in [9], 0.495; in experiment [10], 0.91; in [11], 1.05; in [13], 0.269; in experiment [14], 0.792. Besides, the composite z-score is -0.171 in experiment [15]; -0.0685 in [16]; -0.196 in [17]; -0.337 in experiment [18]; 0.47 in experiment [19]; 0.387 in experiment [20]. Besides, the z-score was 0.000305 (inactive) in experiment [4] and -1.09 in experiment [12].
On to `COCC(=C=CC[C@H](O)c1ccccc1OCCO)C[C@H](O)c1cc(Cl)cc(Cl)c1O`, for which the composite z-score in experiment [1] is 0.588; in [2], -0.141; in experiment [3] it was -0.0448; in experiment [5] it was 1.62; in experiment [6] it was 0.702; in [7], -0.0335. The composite z-score is 0.897 in experiment [8]; -0.0154 in experiment [9]; 0.282 in experiment [10]; 1.31 in experiment [11]; 0.223 in [13]; 0.068 in experiment [14]. Besides, the composite z-score in experiment [15] is -0.596; in [16], 0.0357; in experiment [17], 0.207; in experiment [18], 0.464; in experiment [19], 0.743; in experiment [20] it was 1.08. For the same molecule, the values for the z-score in experiment [4] and in experiment [12] were -0.705 (inactive) and -4.43, respectively.
Regarding `O=C1OCCC/C=C\[C@H]2OC34C=CCN(Cn5nnc6ccccc65)C(=O)[C@H]3N(CCCCCCO)C(=O)[C@@H]4C12` (stereo not given in full), the composite z-score was 1.53 in experiment [1]; -0.234 in experiment [2]; 0.489 in [3]; -1.41 in [5]; -0.662 in [6]; -0.636 in experiment [7]. Also, the composite z-score is -0.321 in [8]; -0.774 in experiment [9]; 1.12 in experiment [10]; -0.311 in experiment [11]; -1.17 in [13]; -0.824 in experiment [14]. Moreover, the composite z-score in [15] is -0.317; in [16], -0.18; in experiment [17], -0.0035; in experiment [18], 0.599; in experiment [19] it was -0.401; in experiment [20], -0.716. The z-score in [4] is -1.57 (inactive); in experiment [12], -0.625.
On to `CCCC[C@@H]1C[C@H]1[C@@H](NC(=O)c1ccco1)c1ccc(C(=O)OC)cc1`, for which the composite z-score in experiment [1] was -0.433; in experiment [2], 0.0294; in [3], 0.838; in experiment [5] it was 0.0373; in experiment [6], -1.09; in experiment [7] it was -0.643. In addition, the composite z-score in experiment [8] was -0.76; in experiment [9] it was -0.633; in experiment [10], 0.807; in [11], 0.0703; in [13] it was -0.423; in experiment [14] it was 0.0927. Further, the composite z-score in experiment [15] was 0.555; in [16], -0.027; in experiment [17], -0.217; in experiment [18], -0.261; in experiment [19] it was -0.392; in [20], -0.335. The z-score in [4] is 0.965 (inactive); in experiment [12], -1.07.
In the case of `COc1ccc(CCNC(=O)[C@@H]2c3ccccc3C(=O)N(C3Cc4ccccc4C3)[C@H]2c2ccc(CO)cc2)cc1`, the composite z-score in experiment [1] was 0.613; in experiment [2], -0.124; in experiment [3] it was 0.857; in experiment [5] it was 0.0846; in [6] it was 0.316; in [7] it was -0.19. Besides, the composite z-score in experiment [8] is 0.0595; in experiment [9] it was -0.337; in [10], 0.832; in experiment [11], 1.35; in experiment [13], 0.0971; in experiment [14], 0.329. The composite z-score in [15] is 0.732; in experiment [16], -0.0738; in [17] it was 0.0856; in [18], -0.417; in experiment [19], 1.24; in experiment [20] it was 0.134. The z-score in experiment [4] was 0.54 (inactive); in [12] it was -1.14.
Take `COCCOC(=O)N1C(=O)[C@@]2(c3cc(C#CCCO)ccc31)[C@H](C(=O)N1CCN(c3ncccn3)CC1)[C@H]1C(=O)O[C@H](c3ccccc3)[C@H](c3ccccc3)N1[C@@H]2c1ccccc1OCCO`: the composite z-score in experiment [1] is 0.748; in experiment [2] it was 0.293; in experiment [3] it was -0.0474; in [5] it was 0.727; in [6] it was 1.26; in experiment [7], 0.688. Moreover, the composite z-score in experiment [8] is 0.751; in experiment [9] it was 0.547; in experiment [10], 0.487; in experiment [11], 1.37; in [13] it was 0.56; in [14] it was 1.72. The composite z-score in [15] is 0.55; in experiment [16], -0.0614; in [17], -0.214; in experiment [18], 0.207; in [19], 0.249; in [20], 0.64. The z-score is -0.32 (inactive) in experiment [4] and -1.86 in experiment [12].
With `COC(=O)C(CC#Cc1ccc2c(c1)[C@]1(C(=O)N2)[C@H](C(=O)O)[C@H]2C(=O)O[C@H](c3ccccc3)[C@H](c3ccccc3)N2[C@@H]1c1ccc(O)cc1)C(=O)OC`, the composite z-score in experiment [1] is 0.472; in [2], -0.0082; in [3] it was 0.634; in [5] it was 0.284; in experiment [6], -0.266; in experiment [7], -0.46. Further, the composite z-score in experiment [8] is -0.662; in [9] it was -0.685; in experiment [10], -1.07; in experiment [11] it was 1.03; in [13], -0.354; in [14] it was -0.345. Besides, the composite z-score in [15] is 0.0677; in experiment [16] it was -0.124; in [17] it was -0.366; in experiment [18], 0.26; in experiment [19], -0.273; in [20] it was -0.472. In addition, the z-score was 0.199 (inactive) in experiment [4] and -0.374 in experiment [12].
